AMA1 RON2 block: AMA1-RON2 (P. falciparum) interaction inhibition; AlphaScreen AMA1-biotinylated RON2 peptide binding; Potency, µM (top dose mostly 58.2 µM), without a hit: at the top dose activity change, negative = inhibition, usual class: inhibitors; hit rate 0.2% among 360,000;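 further: 0% = vehicle wells and -100% = peptide control; nearly all actives have a fitted effect of over 45% in size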
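AMA1 (3D7) with his tag at 25 nM final met compounds first, then biotinylated RON2 peptide at 25 nM; detection used donor plus acceptor beads, 10 µg/mL apiece, read by AlphaScreen after 30 min at room temperature.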
Sm TGR block: inhibitors of Schistosoma mansoni thioredoxin glutathione reductase; Q962Y6; hit rate 3% among 360,000; purified TGR, DTNB reduction, TNB absorbance 405 nm; Potency, µM (highest dose often 114 µM), for inactives: top-dose activity change, negative = inhibition, most hits filed as inhibitors; further: on the % scale 0 is the no-effect control and ±100 the full control effect; nearly all actives have a fitted effect of over 60% in size
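Kinetic colorimetric format: TGR-catalysed, NADPH-driven DTNB reduction monitored via TNB absorbance. Enzyme dispensed at 20 nM; compound exposure 15 min at room temperature before reaction start.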
NS1 inh: blocks influenza NS1 protein function | hit rate 0.4% among 270,000 | Potency, µM (top dose mostly 46.1 µM), for the others: top-dose activity, positive = more growth; calls by dose curve; further: actives are rising curves; nearly all actives have a fitted effect of over 50% in size
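In this qHTS, NS1 from influenza A is expressed in budding yeast, where it slows growth. Cells are switched from glucose to 2% galactose medium (pH 6.0, -URA), treated with compound, and growth recovery is read at OD600.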
Pf growth 48h: P. falciparum growth inhibition at 48 hours (one generation). AID 504832. P. falciparum luciferase growth in erythrocytes, 48 h. Potency, µM (doses to about 28.7 µM), for the others: top-dose activity change, negative = inhibition, most hits filed as inhibitors. hit rate 5.9% among 310,000; further: on the % scale 0 is the no-effect control and ±100 the full control effect
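Parasite viability was followed by luminescence of a genomically integrated firefly luciferase. Cultures held 0.1% parasitemia at 2% hematocrit (final), incubated under 5% CO2 at 37 C.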
Pf growth 96h: P. falciparum growth inhibition at 96 hours; AID 504834; Potency, µM (highest dose often 28.7 µM), for inactives: at the top dose activity change, negative = inhibition, usual class: inhibitors; hit rate 6.9% among 320,000; P. falciparum luciferase reporter growth, 96 h; further: on the % scale 0 is the no-effect control and ±100 the full control effect
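Delayed-death screen, second-generation endpoint: infected erythrocytes, 2% hematocrit, 0.05% parasitemia final; 96 hours at 37 C, 5% CO2; luciferase detection reagent; luminescence decrease equals reduced growth.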
The depositor's hits bear a star; [ ] = remark or other dose. The list is not random: actives were taken first. Their share in the collection is about 11%. Unless noted, the call rests on the fitted dose curve; in most records, active means well fitted curve in the direction sought with a large enough effect; inconclusive means small, poorly fitted or top-dose-only effect, or another doubt; inactive means no such curve, though single readings can be large; an effect the other way counts as inactive or inconclusive. Potency means the concentration at half of the fitted maximal effect.

What do the screens show for `O=C1CSC(=S)N1c1ccccc1`?
AMA1 RON2 block: 2%

Results for S=C1NC[C@H](c2ccccc2)N1CCCCC1CCCCC1 ?
AMA1 RON2 block: -1%; Sm TGR block: -6%; NS1 inh: 9%; Pf growth 48h: 12µM*; Pf growth 96h: 6.6µM*

What do the screens show for `COc1ccc(CNN2CCCCC2C(=O)Nc2ccc(OC)c(OCC(C)C)c2)cc1OC` (stereo not given)?
AMA1 RON2 block: -8%; Sm TGR block: -8%; NS1 inh: 2%; Pf growth 48h: 28%; Pf growth 96h: 15µM*

How did Cc1ccccc1N=Nc1ccc(O)c2ncccc12 do in these assays?
AMA1 RON2 block: 26%[11.6 µM]; Sm TGR block: -2%; NS1 inh: -16%; Pf growth 48h: 0.37µM*; Pf growth 96h: inconclusive

How did NC(=O)OCC(COC(N)=O)c1ccccc1 do in these assays?
AMA1 RON2 block: 0%; Sm TGR block: 0%; NS1 inh: -3%; Pf growth 48h: 33%; Pf growth 96h: 0%

What do the screens show for `O=C(C(NS(=O)(=O)c1cccs1)c1ccccc1)N1CCN(c2ccccc2)CC1` (stereo not given)?
AMA1 RON2 block: -4%; Sm TGR block: -2%; NS1 inh: inconclusive; Pf growth 48h: inconclusive; Pf growth 96h: 12µM*

How did C=CCN1CC2(c3ccccc3)CN(CC=C)CC(c3ccccc3)(C1)C2=O do in these assays?
AMA1 RON2 block: -25%; Sm TGR block: 0%; NS1 inh: 6%; Pf growth 48h: 7%; Pf growth 96h: inconclusive

Results for O=S(=O)(c1cccc2nonc12)N1CCCCC1 ?
AMA1 RON2 block: 7%; Sm TGR block: -19%; NS1 inh: 1%; Pf growth 48h: 2%; Pf growth 96h: -1%

Results for O=S(=O)(NCCN1CCOCC1)c1ccc(F)c(Cl)c1 ?
AMA1 RON2 block: -5%; Sm TGR block: -1%; NS1 inh: 2%; Pf growth 48h: 26%; Pf growth 96h: 24%

What do the screens show for `CCOCCCn1c(=NC(=O)c2cccs2)c(C#N)cc2c(=O)n3ccccc3nc21`?
AMA1 RON2 block: 7%; Sm TGR block: -13%; NS1 inh: 2%; Pf growth 48h: 4.7µM*; Pf growth 96h: 10µM*

What do the screens show for `CN(C)c1ccc(CN2CCCCC2)cc1`?
AMA1 RON2 block: 17%; Sm TGR block: 1%; NS1 inh: -3%; Pf growth 96h: 3%

What do the screens show for `CN1CCN(S(=O)(=O)c2ccc(Sc3nnc(-c4cccs4)n3-c3ccccc3)nc2)CC1`?
AMA1 RON2 block: -14%; Sm TGR block: -3%; NS1 inh: -10%; Pf growth 48h: 7.4µM*; Pf growth 96h: inconclusive

How did O=C1CC(N2CCN(c3ccc(O)cc3)CC2)C(=O)N1Cc1cccs1 (stereo not given) do in these assays?
AMA1 RON2 block: -1%; Sm TGR block: 50µM*; NS1 inh: -14%; Pf growth 48h: inconclusive; Pf growth 96h: -28%

How did Cc1cccc(NC(=O)CSc2nnc(CNC(=O)c3ccco3)o2)c1 do in these assays?
AMA1 RON2 block: -4%; Sm TGR block: -2%; NS1 inh: 10%; Pf growth 48h: 21%; Pf growth 96h: 10µM*

How did Nc1nc(COC(=O)C2CC(=O)N(Cc3ccccc3Cl)C2)nc(Nc2ccccc2)n1 (stereo not given) do in these assays?
AMA1 RON2 block: 13%; Sm TGR block: 0%; Pf growth 48h: 7%; Pf growth 96h: 6%

How did Cc1c(C2(c3c(C)n(C)n(-c4ccccc4)c3=O)C(=O)Nc3ccc(F)cc32)c(=O)n(-c2ccccc2)n1C do in these assays?
AMA1 RON2 block: -12%; Sm TGR block: -12%; NS1 inh: 19%; Pf growth 48h: -23%

Results for CC[n+]1c(C)n(C)c2cc(S(=O)(=O)N(C)C)ccc21 ?
AMA1 RON2 block: 1%; Sm TGR block: 50µM*; NS1 inh: 1%; Pf growth 48h: 0%; Pf growth 96h: 66%

Results for COc1ccc(Nc2nc(-c3ccccc3)nc3ccccc23)cc1S(=O)(=O)N1CCOCC1 ?
AMA1 RON2 block: 5%; Sm TGR block: 10%; NS1 inh: inconclusive; Pf growth 48h: inconclusive; Pf growth 96h: 13µM*

How did Cc1ccc(O)c(NC(=O)c2noc(C(C)C)c2[N+](=O)[O-])c1 do in these assays?
AMA1 RON2 block: 24%; Sm TGR block: 35µM*; Pf growth 48h: -25%; Pf growth 96h: inconclusive

Screening data: PubChem BioAssay, National Center for Advancing Translational Sciences (NCATS)
